Source: PubChem BioAssay (Tox21)
Records with an inconclusive call do not appear. Values without a mark were called inactive. Calls come from the whole dose curve; as a rule, active = well fitted cell-killing curve with a large enough effect in the repeat runs; inconclusive = weak or mixed curves, or effect the other way; inactive = flat fitted curve, though single readings scatter.

Experiment: qHTS assay to identify small molecule agonists of the estrogen receptor beta (ER-beta) signaling pathway - cell viability counter screen (AID 1259380); note: nearly all actives have a fitted effect of over 30% in size
Conditions: ER-beta-bla HEK293T viability, CellTiter-Glo luminescence, 16 h; series mostly up to 92.4 µM; activity change, negative = cytotoxicity: at the top concentration
Source text: National Center for Advancing Translational Sciences [NCATS]
NIH Chemical Genomics Center [NCGC]
U.S. Environmental Protection Agency [EPA]
National Institutes of Environmental Health Sciences [NIEHS]
National Toxicology Program [NTP]
U.S. Food and Drug Administration [FDA]
Estrogen receptor (ER), a nuclear hormone receptor, plays an important role in development, metabolic homeostasis and reproduction. Two subtypes of ER, ER-alpha and ER-beta, have similar expression patterns with some uniqueness in both types. Endocrine disrupting chemicals (EDCs) and their interactions with steroid hormone receptors like ER causes disruption of normal endocrine function. To identify the compounds that activate ER signaling, an ER beta-UAS-bla GripTite cell line (Life Technologies, Madison, WI, USA) containing a beta-lactamase reporter gene under the control of an UAS response element was used to screen Tox21 10K compound library. The cytotoxicity of the Tox21 compound library against the ER-beta-bla cell line was tested in parallel by measuring the cell viability using CellTiter-Glo assay in the same wells.
Tox21 Assay Protocol Summary:
ER-beta-UAS-bla HEK293T cells were dispensed at 2,000 cells/5 uL of assay medium containing 2% charcoal stripped FBS per well into black wall/clear-bottom 1536-well plates using a Multidrop Combi (ThermoFisher Scientific, Waltham, MA) dispenser. After the assay plates were incubated at a 37C and 5% CO2 for 6 hr, 23 nL of compounds dissolved in DMSO, positive controls or DMSO only was transferred to the assay plate by a Pintool station (Kalypsys, San Diego, CA). The plates were incubated at 37C and 5% CO2 for 16 hr. Then 1 uL of LiveBLAzerTM B/G FRET substrate was added using a BioRAPTR FRD (Flying Reagent Dispenser, Aurora Discovery, San Diego, CA) and then the plates were incubated at room temperature for 2 hours, and fluorescence intensity was measured by an Envision plate reader (PerkinElmer, Shelton, CT). For cell viability readout that measures cytotoxicity, 4 uL/well of CellTiter-Glo reagent was added into the assay plates using a FRD. After 30 min incubation at room temperature, the luminescence intensity in the plates was measured using a ViewLux (PerkinElmer) plate reader.
% is set by controls: 0 for no effect and ±100 for the full control effect.

Compound	activity change, negative = cytotoxicity
CC/C=C\CC/C=C/CO	1.3%
CCO/C([O-])=N/c1c[n+](N2CCOCC2)no1	9.99% [at 42.5 µM]
O=C[C@H](O)[C@@H](O)[C@H](O)[C@H](O)CO	15.6%
N=C(N)c1ccc2cc(OC(=O)c3ccc(N=C(N)N)cc3)ccc2c1	4.41% [at 42.5 µM]
Cc1cc2c(cc1S(N)(=O)=O)S(=O)(=O)CCC2	0.338% [at 42.5 µM]
C/C=C(\C)C#N	-0.766%
O=[N+]([O-])c1ccc(F)cc1F	-0.219%
CCCCC(CC)COC(=O)c1ccccc1O (stereo not given)	-1.01% [at 42.5 µM]
CC(C)=CCCC(C)CC(=O)O (stereo not given)	2%
N[C@@H](C(=O)N[C@@H]1C(=O)N2C(C(=O)O)=C(Cl)CS[C@H]12)c1ccccc1	2.28% [at 8.39 µM]
Nc1c[n+](N2CCOCC2)no1	13% [at 42.5 µM]
C=CCS(=O)(=O)O	6.42%
CN1CCC(=C2c3ccccc3CC(=O)c3sccc32)CC1	1.23% [at 42.5 µM]
CCOC(=O)CCC(C)=O	10.3%
NCCc1cnc[nH]1	2.86% [at 42.5 µM]
CCCCCCCCCCCCCCCCC	2.03%
CC(C)OC(=O)c1ccccc1	9.97%
CCC(=O)OC(C)c1ccccc1 (stereo not given)	8.09%
Cc1cc(O)cc2c1O[C@](C)(CCC[C@H](C)CCC[C@H](C)CCCC(C)C)CC2	8.52% [at 42.5 µM]
OC1CCCCC1c1ccccc1 (stereo not given)	0.639%

Compound	activity change, negative = cytotoxicity
CCN(CC)CCNC(=O)c1cc(S(C)(=O)=O)ccc1OC	5.87% [at 42.5 µM]
CCCC(=O)O[C@]1(C(=O)CO)CC[C@H]2[C@@H]3CCC4=CC(=O)CC[C@]4(C)[C@H]3[C@@H](O)C[C@@]21C	1.05% [at 42.5 µM]
Cc1cnc(NS(=O)(=O)c2ccc(N)cc2)nc1	-1.51% [at 42.5 µM]
CC(C)(CC(=O)O)C(=O)O	5.06%
O=C(O)CN(CCOCCOCCN(CC(=O)O)CC(=O)O)CC(=O)O	9.83% [at 0.349 µM]
NC(=O)c1ccc([N+](=O)[O-])cc1	2.03%
Cc1c(NC(C)C)c(=O)n(-c2ccccc2)n1C	3.59% [at 42.5 µM]
c1cnc(N2CCN(Cc3ccc4c(c3)OCO4)CC2)nc1	-9.49% [at 42.5 µM]
CCCCNC(=O)NCCCC	1.43%
O=C1CCCC(=O)C1	2.56%
CC(C)(O)C#CC(C)(C)O	13%
CC1=CC(C)C(C=O)CC1 (stereo not given)	0.223%
NS(=O)(=O)c1cc(C(=O)O)cc(N2CCCC2)c1Oc1ccccc1	6.94% [at 42.5 µM]
N=C(N)c1ccc(OCCCOc2ccc(C(=N)N)cc2)cc1	1.28% [at 42.5 µM]
Cn1c(N)c(N=O)c(=O)n(C)c1=O	-12.4%
CCS(=O)(=O)c1ccc(OC)c(C(=O)OC)c1	5.21% [at 42.5 µM]
CCc1nccnc1CC	3.58% [at 19 µM]
O=C(O)Cc1ccc(CCNS(=O)(=O)c2ccc(Cl)cc2)cc1	1.49% [at 42.5 µM]
N[C@H]1CN(c2c(F)cc3c(=O)c(C(=O)O)cn(C4C[C@H]4F)c3c2Cl)CC12CC2 (stereo not given in full)	0.015% [at 42.5 µM]
CC(C)NCC(O)c1ccc(NS(C)(=O)=O)cc1 (stereo not given)	2.11%
